Data: PubChem BioAssay AID1159580 (chemical genetic matrix, 2015)
In all, about 5,500 compounds went through this assay and about 2,000 (36%) were called active. Not shown: some 18% with an inconclusive outcome. Cut-off read from the data, not from the text of the source: active = normalized growth mostly below about 0.91 (no sharp cut-off); inconclusive = no clear call, values can overlap the other calls; inactive = mostly above about 0.92. The list shows a part of the results.

Assay: chemical genetic growth profiling, strain panel (AID 1159580);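 note: tested at 20 µM; growth read once vehicle control cultures reached saturation at 30 °C; 1 = growth at the plate median or of vehicle wells; lower values mean less growth of the strain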
Details: growth OD

Measured: normalized growth

C=C1CCC2C(CC2(C)C)C(=C)CC/C1=N\O (centres undefined)
active: S. cerevisiae deletion strains, locus YKL009W, strain mrt4, hits give low values 0.879 | S. cerevisiae deletion strains, locus YKR001C, strain vps1, hits give low values 0.703 | S. cerevisiae deletion strains, locus YLR039C, strain RIC1, hits give low values 0.441 | S. cerevisiae deletion strains, locus YLR262C, strain YPT6, hits give low values 0.393 | S. cerevisiae deletion strains, locus YLR342W, strain FKS1 (second series), hits give low values 0.694 | S. cerevisiae deletion strains, locus YML032C, strain rad52, hits give low values 0.89 | S. cerevisiae deletion strains, locus YMR307W, strain GAS1, hits give low values 0.423 | S. cerevisiae deletion strains, locus YNL298W, strain CLA4, hits give low values 0.878 | S. cerevisiae deletion strains, locus YNL307C, strain MCK1, hits give low values 0.683 | S. cerevisiae deletion strains, locus YOR184W, strain ser1, hits give low values 0.697
inactive: S. cerevisiae deletion strains, locus YJL187C, strain SWE1, hits give low values 1.01 | S. cerevisiae deletion strains, locus YJR043C, strain POL32, hits give low values 0.905 | S. cerevisiae deletion strains, locus YJR075W, strain HOC1, hits give low values 0.894 | S. cerevisiae deletion strains, locus YKL068W, hits give low values 0.996 | S. cerevisiae deletion strains, locus YKL085W, strain MDH1 (second series), hits give low values 0.972 | S. cerevisiae deletion strains, locus YKL085W, strain MDH1, hits give low values 0.972 | S. cerevisiae deletion strains, locus YKL160W, strain elf1, hits give low values 1 | S. cerevisiae deletion strains, locus YKL190W, strain CNB1, hits give low values 1.01 | S. cerevisiae deletion strains, locus YKR026C, strain gcn3, hits give low values 0.998 | S. cerevisiae deletion strains, locus YKR091W, strain srl3, hits give low values 0.995 | S. cerevisiae deletion strains, locus YLL001W, strain dnm1, hits give low values 1.01 | S. cerevisiae deletion strains, locus YLL026W, hits give low values 0.999 | S. cerevisiae deletion strains, locus YLL041C, strain sdh2, hits give low values 0.994 | S. cerevisiae deletion strains, locus YLR027C, strain aat2, hits give low values 1 | S. cerevisiae deletion strains, locus YLR058C, strain SHM2, hits give low values 1.01 | S. cerevisiae deletion strains, locus YLR102C, strain apc9, hits give low values 1.01 | S. cerevisiae deletion strains, locus YLR221C, strain rsa3, hits give low values 0.983 | S. cerevisiae deletion strains, locus YLR258W, strain gsy2, hits give low values 1.01 | S. cerevisiae deletion strains, locus YLR262C, strain YPT6 (second series), hits give low values 0.966 | S. cerevisiae deletion strains, locus YLR268W, strain sec22, hits give low values 0.936 | S. cerevisiae deletion strains, locus YLR320W, strain mms22, hits give low values 0.984 | S. cerevisiae deletion strains, locus YLR330W, strain CHS5, hits give low values 1.01 | S. cerevisiae deletion strains, locus YLR342W, strain FKS1, hits give low values 1.01 | S. cerevisiae deletion strains, locus YLR357W, strain rsc2, hits give low values 1.03 | S. cerevisiae deletion strains, locus YLR370C, strain arc18, hits give low values 0.996 | S. cerevisiae deletion strains, locus YLR371W, strain rom2, hits give low values 0.994 | S. cerevisiae deletion strains, locus YLR384C, strain iki3, hits give low values 0.992 | S. cerevisiae deletion strains, locus YLR418C, strain cdc73, hits give low values 0.847 | S. cerevisiae deletion strains, locus YML016C, strain PPZ1, hits give low values 0.999 | S. cerevisiae deletion strains, locus YML120C, strain ndi1, hits give low values 1.01 | S. cerevisiae deletion strains, locus YML124C, strain tub3, hits give low values 0.99 | S. cerevisiae deletion strains, locus YMR058W, strain fet3, hits give low values 1.01 | S. cerevisiae deletion strains, locus YMR078C, strain ctf18, hits give low values 0.978 | S. cerevisiae deletion strains, locus YMR125W, strain sto1, hits give low values 1.03 | S. cerevisiae deletion strains, locus YMR129W, hits give low values 1 | S. cerevisiae deletion strains, locus YMR205C, strain PFK2, hits give low values 0.992 | S. cerevisiae deletion strains, locus YMR223W, strain ubp8, hits give low values 0.906 | S. cerevisiae deletion strains, locus YMR231W, strain pep5, hits give low values 0.997 | S. cerevisiae deletion strains, locus YMR263W, strain SAP30, hits give low values 0.962 | S. cerevisiae deletion strains, locus YNL067W, strain RPL9B, hits give low values 0.942 | S. cerevisiae deletion strains, locus YNL071W, strain lat1, hits give low values 1 | S. cerevisiae deletion strains, locus YNL128W, strain TEP1, hits give low values 0.964 | S. cerevisiae deletion strains, locus YNL153C, strain GIM3, hits give low values 0.972 | S. cerevisiae deletion strains, locus YNL209W, strain ssb2, hits give low values 1 | S. cerevisiae deletion strains, locus YNL233W, strain BNI4, hits give low values 0.892 | S. cerevisiae deletion strains, locus YNL248C, strain rpa49, hits give low values 1 | S. cerevisiae deletion strains, locus YNL250W, strain rad50, hits give low values 0.991 | S. cerevisiae deletion strains, locus YNL271C, strain bni1, hits give low values 0.969 | S. cerevisiae deletion strains, locus YNL322C, strain KRE1 (second series), hits give low values 0.983 | S. cerevisiae deletion strains, locus YNL322C, strain KRE1, hits give low values 0.988 | S. cerevisiae deletion strains, locus YNR049C, strain mso1, hits give low values 0.997 | S. cerevisiae deletion strains, locus YNR052C, strain pop2, hits give low values 0.944 | S. cerevisiae deletion strains, locus YOL006C, strain TOP1, hits give low values 0.725 | S. cerevisiae deletion strains, locus YOL012C, strain htz1 1.35 | S. cerevisiae deletion strains, locus YOL147C, strain pex11, hits give low values 0.983 | S. cerevisiae deletion strains, locus YOR001W, strain rrp6, hits give low values 0.985 | S. cerevisiae deletion strains, locus YOR061W, strain CKA2, hits give low values 0.997 | S. cerevisiae deletion strains, locus YOR069W, strain VPS5, hits give low values 1.01 | S. cerevisiae deletion strains, locus YOR070C, strain gyp1, hits give low values 0.991 | S. cerevisiae deletion strains, locus YOR080W, strain dia2, hits give low values 1.01 | S. cerevisiae deletion strains, locus YOR083W, strain WHI5, hits give low values 0.989 | S. cerevisiae deletion strains, locus YOR106W, strain vam3, hits give low values 1 | S. cerevisiae deletion strains, locus YOR136W, strain idh2, hits give low values 0.972 | S. cerevisiae deletion strains, locus YOR144C, strain elg1, hits give low values 0.976 | S. cerevisiae deletion strains, locus YOR265W, strain rbl2, hits give low values 0.993 | S. cerevisiae deletion strains, locus YOR270C, strain vph1, hits give low values 0.987 | S. cerevisiae deletion strains, locus YOR290C, strain snf2, hits give low values 0.972 | S. cerevisiae deletion strains, locus YOR316C, strain cot1, hits give low values 1 | S. cerevisiae deletion strains, locus YPL051W, strain arl3, hits give low values 1.03 | S. cerevisiae deletion strains, locus YPL055C, strain LGE1, hits give low values 0.844 | S. cerevisiae deletion strains, locus YPL078C, strain atp4, hits give low values 1 | S. cerevisiae deletion strains, locus YPL106C, strain sse1, hits give low values 1.05 | S. cerevisiae deletion strains, locus YPL240C, strain hsp82, hits give low values 1 | S. cerevisiae deletion strains, locus YPR119W, strain clb2, hits give low values 0.983 | S. cerevisiae deletion strains, locus YPR141C, strain kar3, hits give low values 1.01 | S. cerevisiae deletion strains, locus YPR163C, strain tif3, hits give low values 0.996 | S. cerevisiae deletion strains, locus YPR167C, strain met16, hits give low values 0.993 | S. cerevisiae deletion strains, strain wtn01, hits give low values 0.915 | S. cerevisiae strains, strain wild type, hits give low values 0.982
